Results on 36 compounds are retold here after PubChem BioAssay (NCI).

The panel holds about 83,000 compounds, 20% with a hit somewhere; the sample as a whole holds those more often.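 Compound tested at a single concentration for 48 hours in 96-well plates; a percent growth value below 10 was scored as active.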 A number with no mark means an inactive call. Active and inactive are the calls of the source.

One assay concerns HCC-2998 colon. Nature of the assay: NCI-60 one-dose screen, 48 h (100 = growth as untreated, 0 = no growth, -100 = all killed). As to conditions: 10 µM.
`COc1ccc([C@H]2[C@H](C(=O)Nc3cccnc3)c3ccccc3C(=O)N2c2ccccc2)cc1`: the growth was 100%. Regarding `COc1ccc(/C=C2\CCCC3C2=Nc2ccccc2NC3c2ccc(OC)cc2)cc1` (stereo unspecified), the growth was 104%. For the compound `O=S(=O)(NCCCNc1nccc(-c2cn(-c3ccccc3)nc2-c2ccc(Cl)c(O)c2)n1)c1ccccc1`, the growth is 91.6%.

The subject of a further assay is KM12 colon. Described as above. As to conditions: 10 µM.
`Nc1ccc(-c2cccs2)cc1NC(=O)c1ccc(CCCC(=O)Nc2ccc(C3CC3N)cc2)cc1` (stereo unspecified): the growth is 69.3%. With `CCCc1cn(CC(=O)Nc2nc3ccccc3s2)nn1`, the growth was 109%. Same read-out and setting: next, `O=C(CCCCCCC(=O)Nc1ccccc1)NO`: 14.4%; `O=[N+]([O-])c1ccc(/C(=C/c2ccccc2)[n+]2ccccc2)cc1`: 125%. For the compound `Oc1cccc(-c2nc3sccn3c2-c2ccncn2)c1`, the growth was 107%.

As for `COc1ccc(/C(=N\N)C(=O)c2ccccc2)cc1` (tested in a mixture with another compound), the growth is 102%. `COc1ccc(C(=O)N/N=C/c2cc(C(F)(F)F)ccc2Cl)cc1`: the growth was 101%. `OCC1OC2C(NC(=S)N2c2ccccc2)C(O)C1O` (stereo unspecified): the growth is 103%.

`COc1cc2cc(Oc3ccc(NC(=O)Nc4cccc(C(F)(F)F)c4)cc3)c(C)nc2cc1OC`: the growth is -10.2% (active). Same read-out and setting: next, `Cc1c2c[n+](C(C)C)ccc2c(C)c2c1[nH]c1ccccc12`: 8.68% (active); `CC(=O)Nc1ccc(S(=O)(=O)c2ccnc3cc(Cl)ccc23)cc1`: 90.1%; `CS(=O)(=O)c1nccc(-c2c(-c3cccc(OCCN4CCOCC4)c3)nc3sccn23)n1`: 96.6%. Regarding `COc1ccc(Cc2cnc(N)nc2N)cc1OC`, the growth is 110%. Regarding `C=CCN(CC=C)C(=O)[C@H](CC)[C@@H]1CC[C@@H](C)[C@@H]([C@H](C)[C@@H](O)[C@@H](C)C(=O)[C@H](CC)C2O[C@]3(C=CC(=O)[C@]4(CC[C@@](C)([C@H]5CC[C@](O)(CC)[C@H](C)O5)O4)O3)[C@H](C)C[C@@H]2C)O1` (stereo partly specified), the growth is 48.8%. For `O=C1c2c(c(=O)[nH]c3ccccc23)CCN1Cc1ccccc1`, the growth was 114%. The same measure, in the same setting: next, `COc1ccccc1-n1c(-c2csc(NC(C)=O)n2)n[nH]c1=S`: 104%; `Cc1ccc(NCCN(C)CC(C)O)c2c(=O)c3ccccc3sc12` (stereo unspecified): 44.9%. As for `CCNCC(=O)Nc1ccc(C(=O)OCC)cc1`, the growth is 95.9%. As for `COC(=O)C1OC1c1cc([N+](=O)[O-])ccc1OC` (stereo unspecified), the growth is 99.3%. Take `O=C1c2ccccc2C(=O)c2c1ccc1c(=O)n(-c3ccccc3C(F)(F)F)nnc21`: the growth is 27.2%.

Take `Nc1ccccc1NC(=O)c1ccc(CCCC(=O)Nc2ccc(C3CC3N)cc2)cc1` (stereo unspecified): the growth is 45.2%. `C=CCn1c(SCC(=O)Nc2ccc(C(=O)/C=C/c3ccc(OC)cc3)cc2)nnc1-c1ccc(OC)c(OC)c1`: the growth was 87.9%. Same read-out and setting: for `CN1C(C(=O)Nc2ccccn2)=C(O)c2sc(Cl)cc2S1(=O)=O` the value was 104%.

Turning to `CC1/C=C/C=C/C=C/C=C/C=C/C=C/C=C/C(O[C@@H]2O[C@H](C)[C@H](O)[C@@H](O)[C@@H]2N)CC(O)C(C(=O)O)C(O)CC(=O)CC(O)CC(O)CC(O)CC(=O)CCCC(=O)CC(=O)OC1C(C)CC(C)C(O)CC(=O)c1ccc(N)cc1` (stereo partly specified), the growth was -96% (active).

On to `CCN(CC)CC(=O)N(CC)c1ccc(C)c(Cl)c1`, for which the growth was 97.9%. Still for that read-out and setting: next, `NC(CSC(c1ccccc1)(c1ccccc1)c1cccc2ccccc12)C(=O)O` (stereo unspecified): 91.9%. For the compound `O=C(CCn1cnc2c(cc(-c3ccccc3)n2-c2ccccc2)c1=O)Nc1ccc(F)cc1`, the growth is 73.8%. `COc1ccc(C(=O)CC(CC(=O)c2ccc(OC)cc2)c2c(C)nn(-c3ccccc3)c2Cl)cc1`: the growth was 98%. Consider `CCCN1CN2C(=O)N3CN(CCC)CN4C(=S)N(C1)C2C34` (stereo unspecified), for which the growth was 101%.

Regarding `NC1=NC(c2ccccc2)C2=C(N1)/C(=C/c1ccccc1)CCC2` (stereo unspecified), the growth is 47%. Consider `C[C@]12CC[C@@H]3c4ccc(O)cc4CC[C@H]3[C@@H]1CC[C@@H]2NS(=O)(=O)c1ccc(C(F)(F)F)cc1`, for which the growth is 47.5%. Take `OCC1OC(n2cnc3c(NCc4ccco4)ncnc32)C(O)C1O` (stereo unspecified): the growth was 62.8%. For the compound `COc1cc(C2CC(c3cc(Cl)c(C)cc3O)=NN2c2ccc(S(N)(=O)=O)cc2)cc(OC)c1OC` (stereo unspecified), the growth was 2.06% (active).
